Assay results from PubChem BioAssay (NCATS).
Records with an inconclusive call do not appear. Where a call stands in place of a potency, no number is given. Values without a mark were called inactive. Activity calls are given as the source filed them. Calls come from the whole dose curve; as a rule, active = well fitted inhibition curve with a large enough effect; inconclusive = small, poorly fitted or top-dose-only effect; inactive = flat fitted curve, though single readings scatter. Square brackets hold non-standard residues; d marks the D form. Peptide text beside a SMILES is read from it. Ala(indol-2-yl) = N[C@@H](Cc1cc2ccccc2[nH]1)C(=O)O; Aib = CC(C)(N)C(=O)O

biological target: Aldehyde dehydrogenase, mitochondrial (Homo sapiens) (UniProt P05091); experiment: qHTS for Inhibitors of the Aldehyde Dehydrogenase Family (ALDH2) Primary screen (AID 2061308); details: ALDH2 enzyme inhibition qHTS, 1536-well; series mostly up to 56 µM; note: nearly all actives have a fitted effect of over 55% in size

SMILES | Potency | activity change, negative = inhibition
C=C(C)[C@@]12O[C@@H]1[C@@]1(C)C(=CC2=O)CC[C@@H](OC(C)=O)[C@@H]1C | inactive | –
CO[C@H]1C[C@H](O[C@H]2CC[C@@]3(C)C(=CCC4C3CC[C@]3(C)[C@@H](C5=CC(=O)OC5)CC[C@]43O)C2)O[C@@H](C)[C@@H]1O[C@@H]1O[C@H](CO[C@@H]2O[C@H](CO)[C@@H](O)[C@H](O)[C@H]2O)[C@@H](O)[C@H](O)[C@H]1O (stereo partly drawn) | inactive | –
C/C1=C/[C@@H](C)C/C=C/[C@H]2[C@@H]3O[C@]3(C)[C@@H](C)[C@H]3[C@H](Cc4c[nH]c5ccccc45)NC(=O)[C@]32C(=O)/C=C\C(=O)[C@@H]1O | inactive | –
C=C1[C@@H](C)[C@H]2[C@H](Cc3ccccc3)NC(=O)[C@]23[C@H](OC(C)=O)/C=C/[C@](C)(O)C(=O)[C@@H](C)C/C=C/[C@H]3[C@@H]1O | inactive | –
CC(=O)OC[C@]12C[C@H](OC(C)=O)C(C)=C[C@H]1O[C@@H]1[C@H](O)[C@@H](O)[C@@]2(C)[C@]12CO2 | inactive | –
COC(=O)N1CCN(C(=O)Cc2ccc(Cl)c(Cl)c2)[C@@H](CN2CCCC2)C1 | inactive | –
C/C=C(\C)C(=O)OC1CC2C(C)(C)OC(=O)CC(OC(C)=O)C2(C)C2CC(OC(=O)C(C)C)C3(C)C(c4ccoc4)CC4OC43C12C (stereo not drawn) | inactive | –
CC(C)(NC(=O)[C@@H](N)Cc1ccc(O)cc1)C(=O)N[C@@H](Cc1cc2ccccc2[nH]1)C(=O)N[C@@H](Cc1ccccc1)C(=O)O (H-Y[Aib][Ala(indol-2-yl)]F-OH) | – | -1.78% [at 11.2 µM]
C=C(C)[C@H]1O[C@H]2CC[C@@]3(C)[C@@](O)(CC[C@H]4[C@@H]5OC(C)(C)[C@H]6C[C@@H]7C(=C)Cc8c(Cl)cc9[nH]c(c5c9c8[C@@]76O)[C@@]43C)[C@]23O[C@@H]3[C@H]1O | inactive | –
C/C=C(\C)C(=O)O[C@H]1[C@H](OC(C)=O)[C@]2(CO)[C@H](O)[C@H](O)[C@]3(C)C(=CCC4[C@@]5(C)CC[C@H](O[C@@H]6O[C@H](C(=O)O)[C@@H](O)[C@H](O[C@@H]7OC[C@H](O)[C@H](O[C@@H]8OC[C@H](O)[C@H](O)[C@H]8O)[C@H]7O)[C@H]6O[C@@H]6O[C@H](CO)[C@@H](O)[C@H](O)[C@H]6O)C(C)(C)C5CC[C@]43C)[C@@H]2CC1(C)C (stereo partly drawn) | – | 1.02% [at 11.2 µM]
CCC1C2CC3C4N(C)c5ccccc5C45CC(C2C5O)N3C1O (stereo not drawn) | inactive | –
COc1cc(C(=O)O[C@H]2[C@@H]3C=CO[C@@H](O[C@@H]4O[C@H](CO)[C@@H](O)[C@H](O)[C@H]4O)[C@@H]3[C@@]3(CO)O[C@@H]23)ccc1O | inactive | –
CC(CCc1ccc(O)cc1)O[C@@H]1O[C@H](CO[C@H]2OC[C@](O)(CO)[C@H]2O)[C@@H](O)[C@H](O)[C@H]1O (stereo partly drawn) | inactive | –
COC1CC(O[C@H]2CC[C@@]3(C)C(=CCC4C3C(O)[C@@H](O)[C@]3(C)[C@@H](C(C)=O)CC[C@]43O)C2)OC(C)C1OC1CC(OC)C(OC2OC(C)C(O)C(O)C2O)C(C)O1 (stereo partly drawn) | inactive | –
COC(=O)C12C(=O)C(C)(O)C(=O)C1(C)C(C)=CC1C34CCC(OC3=O)C(C)(CO)C4CCC12C (stereo not drawn) | inactive | –
CC1=CC(=O)[C@@H](O)[C@]2(C)C3[C@@H](O)[C@@H]4OC(=O)[C@@H]([C@H]4C)[C@]3(C)C(=O)C[C@@H]12 (stereo partly drawn) | inactive | –
COC(=O)[C@@]12C(=O)C(C)C(=O)[C@]1(C)C(C)=C[C@H]1[C@]3(C=O)CC[C@H](OC(C)=O)C(C)(C)[C@H]3CC[C@@]12C (stereo partly drawn) | inactive | –
CN1C(=O)N(c2ccc(C#N)c(C(F)(F)F)c2)C(=O)[C@@]1(CO)c1ccccc1 | inactive | –
C=CC(C)(C)C12C=C(O)C(=O)N3/C(=C\c4cnc[nH]4)C(=O)NC31N(OC)c1ccccc12 (stereo not drawn) | inactive | –
CCCCCCC1C(=O)O[C@H](C)[C@H](NC(=O)c2cccc(NC=O)c2O)C(=O)O[C@@H](C)[C@@H]1OC(=O)CC(C)C (stereo partly drawn) | inactive | –
COc1ccc(CN(C(=O)[C@@H](N)Cc2c(C)cc(C(N)=O)cc2C)[C@@H](C)c2ncc(-c3ccccc3)[nH]2)cc1C(=O)O | inactive | –
C=CCN1CCC2(C)c3cc(O)ccc3C[C@H]1[C@H]2C | inactive | –
COC1CC(O[C@H]2CC[C@]3(C=O)C4CC[C@]5(C)[C@@H](C6=CC(=O)OC6)CC[C@]5(O)[C@@H]4CC[C@@H]3C2)OC(C)C1O[C@@H]1O[C@H](CO)[C@@H](O[C@@H]2O[C@H](CO)[C@@H](O)[C@H](O)[C@H]2O)[C@H](O)[C@H]1O (stereo partly drawn) | inactive | –
